Measurements from PubChem BioAssay.

Legend:
[1] = target: Tumor necrosis factor receptor superfamily member 10B (Homo sapiens) (UniProt O14763); assay: viability loss of caspase-8 NB7 cells with TRAIL – with/without TRAIL, luminescence panel, confirmation (AID 651596); settings: NB7 neuroblastoma + caspase-8, TRAIL sensitization, NB7 Caspase-8, with TRAIL, mean of runs, at 10 µM, stronger effect = higher value
[2] = as above; settings: NB7 neuroblastoma + caspase-8, without TRAIL, NB7 Caspase-8, without TRAIL, mean of runs, at 10 µM

Tumor necrosis factor receptor superfamily member 10B (Homo sapiens), sequence (O14763 whole entry, looked up): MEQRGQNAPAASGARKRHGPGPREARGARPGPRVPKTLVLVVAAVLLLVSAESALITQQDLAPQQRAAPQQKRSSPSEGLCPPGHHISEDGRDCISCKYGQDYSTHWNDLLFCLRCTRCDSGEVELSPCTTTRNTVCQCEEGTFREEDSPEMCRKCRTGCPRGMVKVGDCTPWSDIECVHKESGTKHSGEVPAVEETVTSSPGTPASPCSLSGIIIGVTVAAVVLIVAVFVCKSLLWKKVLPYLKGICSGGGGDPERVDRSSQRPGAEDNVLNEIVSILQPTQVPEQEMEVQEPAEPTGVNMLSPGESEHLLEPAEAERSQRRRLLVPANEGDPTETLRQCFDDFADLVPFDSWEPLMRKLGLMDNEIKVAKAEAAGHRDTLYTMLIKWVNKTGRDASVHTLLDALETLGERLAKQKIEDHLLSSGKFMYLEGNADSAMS

SMILES | activity [1] | activity [2]
CCCCCc1cc(=O)oc2c(C(CCN3CCCC3)c3cc(OC)c(OC)c(OC)c3)c(OC)cc(OC)c12 (configuration not stated) | 28.4% | 69.4%
O=C(CNC(=O)c1ccccc1F)N/N=C/c1cc(Br)ccc1OC(=O)/C=C/c1ccco1 | 3.4% | 20.8%
CCN1CCN(c2ccc(S(=O)(=O)N3CCCCC3)cc2NC(=O)/C=C/c2ccc(OC(F)F)cc2)CC1 | 3.5% | 5.28%
Cc1ccc2nc(-c3ccc(NC(=O)C4CCCO4)cc3)[nH]c2c1 (configuration not stated) | 72.2% | 71.9%
COc1ccc(C(=O)c2no[n+]([O-])c2C(=O)c2ccc(OC)cc2)cc1 | 98.3% | 99%
O=C(CN1CCN(S(=O)(=O)c2ccc(F)cc2)CC1)Nc1ccc(Cl)c(C(F)(F)F)c1 | 24.1% | 31.8%
Cc1nnc(SCC(=O)Nc2ccc(-c3nc4ccccc4s3)cc2)s1 | 51.9% | 33.7%
CC1CCN(c2ccc(-c3ccc(NC(=O)C(F)(F)F)cc3)nn2)CC1 | 94.6% | 96%
Cc1ccc(C)c(C(=O)O/N=C(\N)c2ccc(Br)cc2)c1 | 80.1% | 78.7%
Cc1ccc(-c2cc(C(=O)N3CCCC3)no2)cc1 | 73.3% | 67%
Cc1cnc(NC(=O)c2ccc(OCC3CCCO3)cc2)s1 (configuration not stated) | 93.3% | 94.7%
